One assay concerns Staphylococcus aureus. As to conditions: Concentration 32 ug.mL-1;; ASSAY_TEST Inhibition of Bacterial Growth; detection method Absorption (OD600); MEDIA CAMHB; plate type 384well; NBS; CORNING #3640; time 18 hr.
The next assay relates to Escherichia coli. The settings on record: Concentration 32 ug.mL-1;; ASSAY_TEST Inhibition of Bacterial Growth; detection method Absorption (OD600); MEDIA CAMHB; plate type 384well; NBS; CORNING #3640; time 18 hr.

Measured potencies and affinities stand elsewhere.

The source of these data is ChEMBL document CHEMBL4513146, “CO-ADD screening of Karazin Kharkiv National University (Ukraine) compounds”.

As usually defined, the Inhibition is the drop in the measured response relative to a control, in per cent.

For `CCCCN(C)c1ccc2nnc(CCc3nc(-c4ccc(C(F)(F)F)cc4)no3)n2n1`, the Inhibition in the assay on Staphylococcus aureus was 7.8%; in the assay with Escherichia coli it was -3.35%.
For `Cc1cc(C)cc(NC(=O)Cn2nc3c4cc(-c5ccc(Cl)cc5)nn4ccn3c2=O)c1` the same measures were 2.02% and 6.23%.
`Cc1cc(C)cc(Nc2nc(C)cc3nn(CC(=O)N(C)c4cccc(C)c4)c(=O)n23)c1`: the figures for the Inhibition in the assay with Staphylococcus aureus and in the assay on Escherichia coli were 5.67% and -3.82%, respectively.
On to `Cc1ccccc1Cn1nc2c(=O)n(-c3cccc(Cl)c3C)ccn2c1=O`, for which the figures for the Inhibition with Staphylococcus aureus and in the assay on Escherichia coli were -10.1% and -10.57%, respectively.
`COc1ccc(NC(=O)Cn2nc3nc(N4CCCCCC4)ccn3c2=O)cc1Cl`: the Inhibition is listed as -1.58% with Staphylococcus aureus and -10.88% in the assay on Escherichia coli.
Take `COc1ccc(-c2cc3c4nnc(CCC(=O)NCc5ccc6c(c5)OCO6)n4ccn3n2)cc1`: the Inhibition with Staphylococcus aureus is given as -1.19%; in the assay on Escherichia coli, 5.34%.
On to `Cc1ccc(CNC(=O)c2ccc3nn(CC(=O)Nc4ccc(C(F)(F)F)cc4)c(=O)n3c2)cc1`, for which the Inhibition in the assay with Staphylococcus aureus is reported as -2.47%; with Escherichia coli it was -0.22%.
On to `Cc1nnc2ccc(S(=O)(=O)N(Cc3cccc(F)c3)c3cc(F)cc(F)c3)cn12`, for which the figures for the Inhibition in the assay with Staphylococcus aureus and in the assay on Escherichia coli were 9.82% and -6.06%, respectively.
For `CCC(Sc1nnc2c(=O)n(-c3cccc(OC)c3)ccn12)C(=O)Nc1cc(OC)cc(OC)c1` (configuration not stated) the same measures were 13.02% and -6.26%.
For the molecule `Cc1nnc2ccc(S(=O)(=O)N(Cc3cccc(F)c3)c3ccc4c(c3)OCO4)cn12`, the figures for the Inhibition with Staphylococcus aureus and in the assay with Escherichia coli were -10.23% and -15.4%, respectively.
Regarding `COc1cccc(-n2ccn3c(SCC(=O)Nc4ccccc4Cl)nnc3c2=O)c1`, the Inhibition is 11.46% in the assay on Staphylococcus aureus and -4.64% in the assay with Escherichia coli.
As for `Cc1ccc(NC(=O)Cn2nc3c(Sc4ccccc4)nc4ccccc4n3c2=O)cc1C`, the Inhibition in the assay on Staphylococcus aureus is given as -2.53%; in the assay on Escherichia coli it was -4.65%.
The corresponding values for `Cc1cccc(CN(c2ccc(C(C)C)cc2)S(=O)(=O)c2cccn3c(C)nnc23)c1` are 5.76% and -1.18%.
The corresponding values for `O=C(Cn1nc2ccc(-c3ccc(Cl)cc3)nn2c1=O)NC1CCCC1` are 12.95% and 1.75%.
With `CCc1ccc(N(Cc2cccc(Cl)c2)S(=O)(=O)c2cccn3c(C)nnc23)cc1`, the Inhibition in the assay with Staphylococcus aureus is on record as 10.13%; in the assay on Escherichia coli, -1.93%.
Take `COC(=O)c1ccc(CN(c2ccc(C)cc2)S(=O)(=O)c2ccc3nnc(C)n3c2)o1`: the results for the Inhibition with Staphylococcus aureus and in the assay with Escherichia coli were 4.75% and -4.99%, respectively.
`O=C(CSc1nnc2c(=O)n(-c3ccc(F)cc3)ccn12)N1CCN(c2ccc(F)cc2)CC1`: the Inhibition with Staphylococcus aureus is on record as 9.4%; with Escherichia coli, -2.88%.
On to `Cc1ccccc1Nc1cc(C)n2c(=O)n(CCc3ccccc3)nc2n1`, for which the Inhibition in the assay with Staphylococcus aureus is on record as -11.65%; in the assay on Escherichia coli, -1.35%.
For `COc1ccc(CNC(=O)CSc2nnc3c4cc(-c5ccccc5)nn4ccn23)cc1` the same measures were 9.71% and 1.16%.
For `CCc1nnc2c(SCC(=O)Nc3cccc(Br)c3)nc3ccccc3n12`, the Inhibition is reported as 1.73% in the assay with Staphylococcus aureus and -7.45% in the assay on Escherichia coli.
As to `Cc1ccc(-c2cc3c4nn(CC(=O)Nc5ccc(F)cc5)c(=O)n4ccn3n2)cc1C`, the Inhibition is listed as -6.62% in the assay on Staphylococcus aureus and -8.95% with Escherichia coli.
Consider `O=C(Cn1nc2ccc(SC3CCCCC3)nn2c1=O)NCc1ccc(Cl)cc1`, for which the Inhibition in the assay on Staphylococcus aureus is 6.56%; in the assay on Escherichia coli, -1.29%.
Regarding `Cc1ccc(NC(=O)Cn2nc3ccc(-c4ccc(Cl)cc4)nn3c2=O)cc1F`, the Inhibition is listed as 3.27% in the assay with Staphylococcus aureus and -3.59% in the assay on Escherichia coli.
For `CCCCn1c(=O)c2sccc2n2c(=O)n(CC(=O)N3CCCC(C(=O)OCC)C3)nc12` (configuration not stated) the same measures were 0.89% and -5.26%.
As to `N#CCn1nc2n(Cc3ccccc3)c(=O)c3ccccc3n2c1=O`, the results for the Inhibition with Staphylococcus aureus and with Escherichia coli were 14.89% and 2.96%, respectively.
As to `O=C(Cn1nc2ccc(SC3CCCCC3)nn2c1=O)Nc1ccc2c(c1)OCO2`, the results for the Inhibition in the assay with Staphylococcus aureus and in the assay on Escherichia coli were -7.41% and -17.56%, respectively.
`O=C(Cn1nc2c3sc(N4CCCC4)nc3ncn2c1=O)Nc1ccccc1Cl`: the values for the Inhibition in the assay with Staphylococcus aureus and in the assay on Escherichia coli were 4.77% and -9.42%, respectively.
As to `Cc1nnc2c(SCC(=O)Nc3ccc4c(c3)OCCO4)nc3ccccc3n12`, the Inhibition in the assay with Staphylococcus aureus was found to be 5.53%; with Escherichia coli, 3.38%.
As for `CSc1cccc(NC(=O)Cn2nc3ccc(-c4ccc(C)c(C)c4)nn3c2=O)c1`, the Inhibition with Staphylococcus aureus is on record as -11.35%; with Escherichia coli, -14.99%.
On to `CCc1ccccc1NC(=O)Cn1nc2cc(C)nc(Nc3ccc(F)cc3)n2c1=O`, for which the Inhibition in the assay on Staphylococcus aureus is listed as 8.34%; with Escherichia coli, -2.85%.
Take `Cc1ccc(-c2ccc3nn(Cc4cccc(Br)c4)c(=O)n3n2)cc1`: the values for the Inhibition with Staphylococcus aureus and in the assay on Escherichia coli were 2.3% and -6.95%, respectively.
Turning to `Cc1ccc(Oc2nccn3c(=O)n(CC(=O)N4CCN(c5ccc(F)cc5)CC4)nc23)cc1`, the Inhibition with Staphylococcus aureus came out at 10.18%; in the assay with Escherichia coli, 1.45%.
The corresponding values for `Cc1cccc(NC(=O)Cn2nc3ccc(-c4ccc(Cl)cc4)nn3c2=O)c1C` are 5.25% and -5.96%.
On to `CC(C)Cn1c(=O)c2ccc(C(=O)NC3CCCCC3)cc2n2c(=O)n(CC#N)nc12`, for which the Inhibition in the assay with Staphylococcus aureus is on record as 8.84%; in the assay on Escherichia coli, -0.16%.
For `CC(C)c1ccc(NC(=O)Cn2nc3c(SCc4ccccc4)nccn3c2=O)cc1` the same measures were 1.97% and -7.26%.
For `Cc1ccc(-c2cc3c4nnc(CCC(=O)N5CCN(c6ccccn6)CC5)n4ccn3n2)cc1C`, the figures for the Inhibition with Staphylococcus aureus and in the assay on Escherichia coli were -0.56% and -4.11%, respectively.
